Measured values published in ChEMBL document CHEMBL1961873, “Compounds: GSK PKIS; Assays: Nanosyn kinase panel” (2012).

Assays:
[1] = biological target: Serine/threonine-protein kinase 26 (Homo sapiens) (UniProt Q9P289); settings: at 1 µM;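 further: mean inhibition of MST4 kinase activity, reported from the GSK PKIS inhibitor-set screening panel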
[2] = biological target: Serine/threonine-protein kinase PAK 1 (Homo sapiens) (UniProt Q13153); settings: at 0.1 µM
[3] = biological target: Serine/threonine-protein kinase PAK 1 (Homo sapiens) (UniProt Q13153); settings: at 1 µM
[4] = biological target: Serine/threonine-protein kinase PAK 2 (Homo sapiens) (UniProt Q13177); settings: at 0.1 µM
Sequence of Serine/threonine-protein kinase PAK 2 (Homo sapiens) (Q13177 whole entry): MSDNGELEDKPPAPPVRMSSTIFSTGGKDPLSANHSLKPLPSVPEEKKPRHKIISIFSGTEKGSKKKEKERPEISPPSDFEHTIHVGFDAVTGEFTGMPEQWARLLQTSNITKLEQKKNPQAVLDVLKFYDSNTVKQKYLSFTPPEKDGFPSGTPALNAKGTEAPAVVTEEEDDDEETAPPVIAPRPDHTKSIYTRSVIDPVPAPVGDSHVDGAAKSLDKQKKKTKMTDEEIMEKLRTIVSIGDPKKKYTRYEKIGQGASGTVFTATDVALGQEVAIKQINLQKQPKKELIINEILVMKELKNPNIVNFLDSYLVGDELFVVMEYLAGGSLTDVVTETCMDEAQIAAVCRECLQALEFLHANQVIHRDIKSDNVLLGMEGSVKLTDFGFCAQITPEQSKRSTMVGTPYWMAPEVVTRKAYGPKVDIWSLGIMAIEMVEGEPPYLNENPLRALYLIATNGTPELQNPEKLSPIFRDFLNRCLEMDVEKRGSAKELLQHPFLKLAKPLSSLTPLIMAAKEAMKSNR

[5] = biological target: Serine/threonine-protein kinase PAK 2 (Homo sapiens) (UniProt Q13177); settings: at 1 µM
[6] = biological target: Serine/threonine-protein kinase PAK 3 (Homo sapiens) (UniProt O75914); settings: at 0.1 µM
Sequence of Serine/threonine-protein kinase PAK 3 (Homo sapiens) (O75914 whole entry, looked up): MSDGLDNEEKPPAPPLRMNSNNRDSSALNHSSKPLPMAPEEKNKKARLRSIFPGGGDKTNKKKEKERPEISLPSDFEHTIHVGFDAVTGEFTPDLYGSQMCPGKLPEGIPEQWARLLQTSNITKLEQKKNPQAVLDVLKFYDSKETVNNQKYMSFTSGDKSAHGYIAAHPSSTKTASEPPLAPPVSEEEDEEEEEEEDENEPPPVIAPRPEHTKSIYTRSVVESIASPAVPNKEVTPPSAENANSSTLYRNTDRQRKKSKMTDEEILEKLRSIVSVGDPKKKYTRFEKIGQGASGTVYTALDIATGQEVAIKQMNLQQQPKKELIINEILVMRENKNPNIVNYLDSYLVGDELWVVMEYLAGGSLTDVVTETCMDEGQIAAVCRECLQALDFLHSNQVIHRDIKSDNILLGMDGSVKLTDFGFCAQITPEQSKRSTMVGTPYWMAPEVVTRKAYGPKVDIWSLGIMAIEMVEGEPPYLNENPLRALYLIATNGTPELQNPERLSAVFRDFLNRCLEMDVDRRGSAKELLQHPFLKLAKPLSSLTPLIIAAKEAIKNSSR

[7] = biological target: Serine/threonine-protein kinase PAK 3 (Homo sapiens) (UniProt O75914); settings: at 1 µM
[8] = biological target: Serine/threonine-protein kinase PAK 5 (Homo sapiens) (UniProt Q9P286); settings: at 0.1 µM
Sequence of Serine/threonine-protein kinase PAK 5 (Homo sapiens) (Q9P286 whole entry, looked up): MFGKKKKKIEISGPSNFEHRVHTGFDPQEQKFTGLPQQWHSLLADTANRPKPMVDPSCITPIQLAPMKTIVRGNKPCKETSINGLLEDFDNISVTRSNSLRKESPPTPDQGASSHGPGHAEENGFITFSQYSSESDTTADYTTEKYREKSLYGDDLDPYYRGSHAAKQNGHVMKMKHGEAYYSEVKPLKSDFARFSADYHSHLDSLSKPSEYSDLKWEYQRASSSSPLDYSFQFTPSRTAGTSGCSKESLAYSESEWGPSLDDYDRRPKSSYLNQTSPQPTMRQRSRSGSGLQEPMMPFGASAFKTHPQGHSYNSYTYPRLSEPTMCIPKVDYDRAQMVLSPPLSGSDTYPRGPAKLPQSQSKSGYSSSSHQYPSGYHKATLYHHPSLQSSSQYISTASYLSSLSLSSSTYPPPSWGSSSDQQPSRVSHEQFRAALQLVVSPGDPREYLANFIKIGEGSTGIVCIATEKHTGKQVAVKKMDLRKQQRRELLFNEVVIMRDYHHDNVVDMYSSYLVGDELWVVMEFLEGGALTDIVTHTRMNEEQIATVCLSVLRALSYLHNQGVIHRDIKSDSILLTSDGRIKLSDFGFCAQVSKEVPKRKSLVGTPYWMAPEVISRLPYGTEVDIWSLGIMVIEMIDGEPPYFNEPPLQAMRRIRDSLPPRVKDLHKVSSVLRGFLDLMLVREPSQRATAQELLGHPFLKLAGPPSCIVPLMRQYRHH

[9] = biological target: Serine/threonine-protein kinase PAK 5 (Homo sapiens) (UniProt Q9P286); settings: at 1 µM
[10] = biological target: Serine/threonine-protein kinase PAK 6 (Homo sapiens) (UniProt Q9NQU5); settings: at 0.1 µM
Sequence of Serine/threonine-protein kinase PAK 6 (Homo sapiens) (Q9NQU5 whole entry, looked up): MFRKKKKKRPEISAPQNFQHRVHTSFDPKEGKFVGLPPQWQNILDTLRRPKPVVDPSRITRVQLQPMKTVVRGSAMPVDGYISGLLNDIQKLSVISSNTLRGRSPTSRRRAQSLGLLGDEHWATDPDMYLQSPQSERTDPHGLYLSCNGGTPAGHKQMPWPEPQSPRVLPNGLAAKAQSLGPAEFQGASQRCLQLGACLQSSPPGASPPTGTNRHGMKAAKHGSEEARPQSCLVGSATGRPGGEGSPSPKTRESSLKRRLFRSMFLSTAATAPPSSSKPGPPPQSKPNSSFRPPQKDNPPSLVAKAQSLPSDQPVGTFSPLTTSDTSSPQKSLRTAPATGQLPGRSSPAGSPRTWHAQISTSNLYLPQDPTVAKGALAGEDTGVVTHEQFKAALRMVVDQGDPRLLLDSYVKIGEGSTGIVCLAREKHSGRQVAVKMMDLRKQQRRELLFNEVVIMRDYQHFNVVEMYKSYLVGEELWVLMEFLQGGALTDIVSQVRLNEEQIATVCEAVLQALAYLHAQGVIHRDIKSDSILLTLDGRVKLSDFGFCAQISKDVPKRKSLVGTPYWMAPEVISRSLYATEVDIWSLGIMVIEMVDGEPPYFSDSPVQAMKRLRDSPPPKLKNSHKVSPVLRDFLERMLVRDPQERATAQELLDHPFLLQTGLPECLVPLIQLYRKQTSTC

[11] = biological target: Serine/threonine-protein kinase PAK 6 (Homo sapiens) (UniProt Q9NQU5); settings: at 1 µM
[12] = test system: Tyrosine-protein kinase ABL1 (Homo sapiens), P00519 [E255K]; settings: at 0.1 µM
[13] = test system: Tyrosine-protein kinase ABL1 (Homo sapiens), P00519 [E255K]; settings: at 1 µM
[14] = test system: Tyrosine-protein kinase ABL1 (Homo sapiens), P00519 [H396P]; settings: at 0.1 µM
[15] = test system: Tyrosine-protein kinase ABL1 (Homo sapiens), P00519 [H396P]; settings: at 1 µM
[16] = test system: Tyrosine-protein kinase ABL1 (Homo sapiens), P00519 [M351T]; settings: at 0.1 µM
[17] = test system: Tyrosine-protein kinase ABL1 (Homo sapiens), P00519 [M351T]; settings: at 1 µM
[18] = test system: Tyrosine-protein kinase ABL1 (Homo sapiens), P00519 [Q252H]; settings: at 0.1 µM
[19] = test system: Tyrosine-protein kinase ABL1 (Homo sapiens), P00519 [Q252H]; settings: at 1 µM
[20] = test system: Tyrosine-protein kinase ABL1 (Homo sapiens), P00519 [T315I]; settings: at 0.1 µM

Sequence of Serine/threonine-protein kinase 26 (Homo sapiens) (Q9P289 2-416 limits assumed): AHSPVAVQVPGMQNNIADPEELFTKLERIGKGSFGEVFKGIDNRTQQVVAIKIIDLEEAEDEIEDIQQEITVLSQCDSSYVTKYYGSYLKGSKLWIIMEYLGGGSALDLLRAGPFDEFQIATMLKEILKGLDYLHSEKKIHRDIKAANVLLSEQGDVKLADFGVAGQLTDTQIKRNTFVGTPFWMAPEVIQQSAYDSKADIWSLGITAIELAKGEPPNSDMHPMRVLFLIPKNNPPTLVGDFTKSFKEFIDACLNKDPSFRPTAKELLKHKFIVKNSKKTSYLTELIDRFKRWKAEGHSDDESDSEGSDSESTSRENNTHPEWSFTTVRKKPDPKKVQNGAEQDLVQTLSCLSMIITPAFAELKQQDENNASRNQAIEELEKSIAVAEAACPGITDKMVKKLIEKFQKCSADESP
Sequence of Serine/threonine-protein kinase PAK 1 (Homo sapiens) (Q13153 whole entry): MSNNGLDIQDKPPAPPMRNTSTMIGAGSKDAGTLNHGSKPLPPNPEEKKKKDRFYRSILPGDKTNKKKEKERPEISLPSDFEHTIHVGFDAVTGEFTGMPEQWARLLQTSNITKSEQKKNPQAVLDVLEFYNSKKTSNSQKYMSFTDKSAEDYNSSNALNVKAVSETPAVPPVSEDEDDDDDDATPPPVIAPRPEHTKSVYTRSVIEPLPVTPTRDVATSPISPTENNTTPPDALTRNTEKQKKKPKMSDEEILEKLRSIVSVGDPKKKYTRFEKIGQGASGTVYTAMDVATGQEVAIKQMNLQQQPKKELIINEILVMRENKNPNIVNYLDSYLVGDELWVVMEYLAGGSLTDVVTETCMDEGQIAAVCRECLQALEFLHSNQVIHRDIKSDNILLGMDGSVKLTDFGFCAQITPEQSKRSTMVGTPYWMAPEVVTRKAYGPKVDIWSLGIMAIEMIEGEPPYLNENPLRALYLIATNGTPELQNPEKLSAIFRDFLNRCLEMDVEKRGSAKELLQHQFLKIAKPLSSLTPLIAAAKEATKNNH

Row | Compound | inhibition [1] | inhibition [2] | inhibition [3] | inhibition [4] | inhibition [5] | inhibition [6] | inhibition [7] | inhibition [8] | inhibition [9] | inhibition [10] | inhibition [11] | inhibition [12] | inhibition [13] | inhibition [14] | inhibition [15] | inhibition [16] | inhibition [17] | inhibition [18] | inhibition [19] | inhibition [20]
1 | C#Cc1cccc(Nc2ncnc3ccc(OCCCCNCCS(C)(=O)=O)cc23)c1 | -0.45% | 9.27% | 7.48% | 2.71% | 1.48% | 4.58% | 5.67% | 2.62% | 4.31% | -6.04% | -2.58% | 4.64% | 19.7% | 7.05% | 23% | 4.14% | 19.2% | 6.79% | 22.7% | 3.9%
2 | c1ccc(-c2n[nH]cc2-c2ccnc(-c3ccc(OCCN4CCOCC4)cc3)c2)nc1 | 2.93% | -0.81% | 5.57% | 1.69% | 0.57% | 3.54% | 3.78% | -6.65% | 4.04% | 7.57% | 3.66% | 9.49% | 47.8% | 19.5% | 70.9% | 22.1% | 69.1% | 11.9% | 51.8% | 1.78%
3 | O=C(Nc1ccc(Oc2ccc3[nH]c(NC(=O)c4ccccc4)nc3c2)cc1)Nc1cc(C(F)(F)F)ccc1F | -0.48% | 5.49% | 5.94% | 2.09% | 2.3% | 2.23% | 2.99% | 3.8% | 4.86% | – | 3.44% | 3.28% | 27% | 17% | 71% | 44.6% | 79.8% | 38.4% | 74.6% | 36.6%
4 | CCS(=O)(=O)c1ccc(OC)c(Nc2ncc(-c3ccccc3Cl)o2)c1 | 1.46% | -0.73% | -1.58% | 1.78% | 0.49% | -0.53% | 0.98% | 3.82% | 17.3% | -6.91% | 0.05% | 2.3% | 16.3% | 5.27% | 23.2% | 5.47% | 22% | 5.67% | 26.3% | 3.23%
5 | O=C1Nc2ccc(I)cc2C1=Cc1cc(Br)c(O)c(Br)c1 | 8.78% | 7.31% | 11.5% | 1.87% | 1.49% | 3.52% | 5.78% | 9.36% | 10.2% | – | – | 1.89% | 6.01% | 4.06% | 6.63% | 1% | 4.74% | 3.44% | 7.29% | 2.84%
6 | NC(=O)Cc1ccccc1Oc1nccc(-c2c(-c3ccc(F)cc3)ncn2C2CCNCC2)n1 | -1.77% | 4.71% | 7.55% | 1.39% | 1.36% | 0.09% | 3.36% | -1.8% | -2.81% | 1.97% | -1.76% | 0.8% | 2.45% | 0.08% | -2.39% | -1.54% | -1.6% | 2.24% | 1.77% | 1.47%
7 | COc1cc2ncn(-c3cc(OCCc4ccccc4)c(C(N)=O)s3)c2cc1OC | -2.27% | -1.36% | 5.32% | 0.32% | -0.01% | 2.35% | 2.82% | -3.93% | -5.75% | 1.18% | -0.86% | -1.76% | 6.39% | 2.33% | 10.4% | -0.05% | 11.6% | 0.95% | 10.7% | 1.49%
8 | Cc1ccc(C(=O)NC(C)C)cc1-c1ccc(C(=O)NCC2CC2)cc1 | 1.12% | -1.5% | -0.84% | -1.39% | -3.39% | -3.81% | -3.2% | -4.56% | -2.22% | – | – | -0.92% | -0.81% | -1.54% | -1.16% | -0.95% | 1.25% | -2.61% | -1.55% | -1.99%
9 | Fc1ccc(-c2ncn(CCCN3CCOCC3)c2-c2ccncc2)cc1 | 0.15% | 2.56% | 3.02% | -0.59% | -0.77% | 0.6% | 0.53% | – | – | -0.97% | -7.59% | 0.23% | 0.13% | 0.23% | -0.46% | -2.27% | 1.4% | -1.12% | -0.09% | -1.3%
10 | O=C(Nc1n[nH]c2nc(-c3ccc(O)cc3)c(Br)cc12)C1CC1 | 35% | 7.71% | 8.21% | 2.36% | 3.87% | – | 6.07% | 1.12% | 8.52% | -0.4% | 8.5% | 21% | 66.4% | 38.5% | 81% | 37.4% | 81% | 37.5% | 82.4% | 43.5%
11 | O=C(NCC1CC1)c1ccc(-c2cccc(C(=O)NC3CC3)c2)cc1 | -6.13% | 1.6% | 3.71% | 2.76% | 1.58% | 2.9% | 2.97% | 9.42% | 6.07% | -1.35% | 8.38% | 2.4% | 3.09% | 3.44% | 3.43% | 2.14% | 4.08% | 2.78% | 4.27% | 2.52%
12 | CNC(=O)c1cncc(/C=C/c2c(C)cccc2C)c1 | 2.22% | 0.04% | 3.72% | 1.52% | -0.05% | -0.14% | 0.85% | 7.14% | 2.41% | – | 2.54% | 8.21% | 50.1% | 17.2% | 61.5% | 16.9% | 63.8% | 14.5% | 60.2% | 1.83%
13 | COc1cc(Nc2ncc(-c3ccccc3)o2)cc(OC)c1OC | -4.83% | -0.3% | -0.52% | -1.31% | -0.61% | -1.91% | -0.07% | -0.92% | 7.2% | -5.44% | – | 5.32% | 36.8% | 12.7% | 61.5% | 14.3% | 61.2% | 11.2% | 57.7% | 1.79%
14 | NCc1ccc(-n2c(-c3nonc3N)nc3cnccc32)cc1 | -0.73% | 12% | 11.4% | 3.24% | 4.52% | 5.94% | 6.83% | – | -2.63% | -1.38% | -0.18% | 3.58% | 2.62% | 5.81% | 0.32% | 3.87% | 0.32% | 4.57% | 1.69% | 2.95%
15 | COC(=O)Nc1nc2ccc(Sc3ccc(NC(=O)Nc4cc(C(F)(F)F)ccc4F)cc3)cc2[nH]1 | -1.61% | -1.15% | -1.32% | 10.8% | 0.18% | -0.08% | 0.83% | 6.86% | -2.02% | -4.57% | 1.21% | -1.69% | 14.8% | 2.95% | 49.9% | 33.2% | 70.2% | 26.9% | 70.7% | 27.7%
